Shown is part of a subset that was picked to be rich in the strongest signals.
What was measured:
Experiment in all cases: glycan array binding signal (z-score within array); higher = stronger binding
Settings in all cases: glycan notation: IUPAC condensed, linker removed
[1] = molecular target: GalNAc(b1-3)GlcNAc
Procedure, shortened: (§1)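 Arrays were curated from the Consortium for Functional Glycomics database, 3228 in total, and kept only where the protein sequence was available. Binding is expressed as a within-array Z-score. This score was averaged across arrays of the same protein sequence at different concentrations or buffers and across linkers, and negative values can be read as non-binding.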

[2] = molecular target: Glc(a1-4)Glc
Procedure, shortened: as §1

[3] = molecular target: GlcA(b1-3)Gal
Procedure, shortened: as §1

[4] = molecular target: GlcNAc(b1-2)Man(a1-3)[GlcNAc(b1-4)][GlcNAc(b1-2)Man(a1-6)]Man(b1-4)GlcNAc(b1-4)[Fuc(a1-6)]GlcNAc
Procedure, shortened: as §1

[5] = molecular target: GlcNAc(b1-2)[GlcNAc(b1-4)]Man(a1-3)[GlcNAc(b1-4)][GlcNAc(b1-2)[GlcNAc(b1-6)]Man(a1-6)]Man(b1-4)GlcNAc(b1-4)GlcNAc
Procedure, shortened: as §1

[6] = molecular target: GlcNAc(b1-3)Gal(b1-4)GlcNAc(b1-3)Gal(b1-4)GlcNAc(b1-3)Gal(b1-4)GlcNAc(b1-2)[GlcNAc(b1-3)Gal(b1-4)GlcNAc(b1-3)Gal(b1-4)GlcNAc(b1-3)Gal(b1-4)GlcNAc(b1-6)]Man(a1-6)[GlcNAc(b1-3)Gal(b1-4)GlcNAc(b1-3)Gal(b1-4)GlcNAc(b1-3)Gal(b1-4)GlcNAc(b1-2)Man(a1-3)]Man(b1-4)GlcNAc(b1-4)[Fuc(a1-6)]GlcNAc
Procedure, shortened: as §1

[7] = molecular target: GlcNAc(b1-3)Gal(b1-4)GlcNAc(b1-3)[GlcNAc(b1-3)Gal(b1-4)GlcNAc(b1-3)]GalNAc
Procedure, shortened: as §1

[8] = molecular target: GlcNAc(b1-3)Gal(b1-4)GlcNAc(b1-6)[Gal(b1-3)]GalNAc
Procedure, shortened: as §1

[9] = molecular target: GlcNAc(b1-3)Man
Procedure, shortened: as §1

[10] = molecular target: GlcNAc(b1-4)GlcNAc(b1-4)GlcNAc
Procedure, shortened: as §1

[11] = molecular target: Kdn(a2-6)Gal(b1-4)GlcNAc
Procedure, shortened: as §1

[12] = molecular target: Neu5Ac(a2-3)Gal(b1-3)GlcNAc(b1-3)Gal(b1-3)GlcNAc
Procedure, shortened: as §1

[13] = molecular target: Neu5Ac(a2-3)Gal(b1-3)GlcNAc(b1-3)Gal(b1-4)GlcNAc
Procedure, shortened: as §1

[14] = molecular target: Neu5Ac(a2-3)Gal(b1-3)[Fuc(a1-4)]GlcNAc(b1-3)Gal(b1-4)[Fuc(a1-3)]GlcNAc
Procedure, shortened: as §1

[15] = molecular target: Neu5Ac(a2-3)Gal(b1-4)GlcNAc(b1-2)[Neu5Ac(a2-3)Gal(b1-4)GlcNAc(b1-6)]Man(a1-6)[Neu5Ac(a2-3)Gal(b1-4)GlcNAc(b1-2)Man(a1-3)]Man(b1-4)GlcNAc(b1-4)GlcNAc
Procedure, shortened: as §1

[16] = molecular target: Neu5Ac(a2-3)Gal(b1-4)GlcNAc(b1-2)[Neu5Ac(a2-3)Gal(b1-4)GlcNAc(b1-6)]Man(a1-6)[Neu5Ac(a2-3)Gal(b1-4)GlcNAc(b1-2)Man(a1-3)][GlcNAc(b1-4)]Man(b1-4)GlcNAc(b1-4)GlcNAc
Procedure, shortened: as §1

[17] = molecular target: Neu5Ac(a2-3)Gal(b1-4)GlcNAc(b1-3)Gal(b1-4)GlcNAc(b1-3)Gal(b1-4)GlcNAc
Procedure, shortened: as §1

[18] = molecular target: Neu5Ac(a2-3)Gal(b1-4)GlcNAc(b1-6)GalNAc
Procedure, shortened: as §1

[19] = molecular target: Neu5Ac(a2-3)Gal(b1-4)GlcNAc(b1-6)[Gal(b1-3)]GalNAc
Procedure, shortened: as §1

[20] = molecular target: Neu5Ac(a2-6)Gal(b1-4)GlcNAc(b1-2)Man(a1-3)[Neu5Ac(a2-6)Gal(b1-4)GlcNAc(b1-2)Man(a1-6)]Man(b1-4)GlcNAc(b1-4)GlcNAc
Procedure, shortened: as §1

[21] = molecular target: Neu5Ac(a2-6)Gal(b1-4)GlcNAc(b1-2)Man(a1-6)[Gal(b1-4)GlcNAc(b1-2)Man(a1-3)]Man(b1-4)GlcNAc(b1-4)GlcNAc
Procedure, shortened: as §1

[22] = molecular target: Neu5Ac(a2-6)Gal(b1-4)GlcNAc(b1-3)Gal(b1-4)GlcNAc(b1-3)Gal(b1-4)GlcNAc(b1-2)Man(a1-3)[Neu5Ac(a2-6)Gal(b1-4)GlcNAc(b1-3)Gal(b1-4)GlcNAc(b1-3)Gal(b1-4)GlcNAc(b1-2)Man(a1-6)]GalNAc
Procedure, shortened: as §1

[23] = molecular target: Neu5Ac(a2-6)Gal(b1-4)GlcNAc(b1-6)[Gal(b1-3)GlcNAc(b1-3)]Gal(b1-4)Glc
Procedure, shortened: as §1

[24] = molecular target: Neu5Ac(a2-6)GalNAc(b1-4)GlcNAc6S
Procedure, shortened: as §1

[25] = molecular target: Neu5Ac(a2-8)Neu5Ac(a2-3)Gal(b1-3)GalNAc(b1-4)[Neu5Ac(a2-3)]Gal(b1-4)Glc
Procedure, shortened: as §1

[26] = molecular target: Neu5Ac(a2-8)Neu5Ac(a2-8)Neu5Ac(a2-3)[GalNAc(b1-4)]Gal(b1-4)Glc
Procedure, shortened: as §1

[27] = molecular target: Neu5Ac9Ac(a2-6)Gal(b1-4)GlcNAc
Procedure, shortened: as §1

[28] = molecular target: Neu5Gc(a2-6)Gal(b1-4)GlcNAc
Procedure, shortened: as §1

[29] = molecular target: Neu5Gc(a2-8)Neu5Gc(a2-3)Gal(b1-4)GlcNAc(b1-3)Gal(b1-4)GlcNAc
Procedure, shortened: as §1

B1: Gal 4 (Mus musculus), P56470 (protein)
chain: MAYVPAPGYQPTYNPTLPYYQPIPGGLNVGMSVYIQGVASEHMKRFFVNFVVGQDPGSDVAFHFNPRFDGWDKVVFNTLQGGKWGSEERKRSMPFKKGAAFELVFIVLAEHYKVVVNGNPFYEYGHRLPLQMVTHLQVDGDLQLQSINFIGGQPLRPQGPPMMPPYPGPGHCHQQLNSLPTMEGPPTFNPPVPYFGRLQGGLTARRTIIIKGYVPPTGKSFAINFKVGSSGDIALHINPRMGNGTVVRNSLLNGSWGSEEKKITHNPFGPGQFFDLSIRCGLDRFKVYANGQHLFDFAHRLSAFQRVDTLEIQGDVTLSYVQI
glycan array binding signal (z-score) [1]: -0.272
glycan array binding signal (z-score) [2]: -0.244
glycan array binding signal (z-score) [3]: -0.24
glycan array binding signal (z-score) [4]: -0.278
glycan array binding signal (z-score) [5]: -0.23
glycan array binding signal (z-score) [6]: -0.244
glycan array binding signal (z-score) [7]: -0.255
glycan array binding signal (z-score) [8]: -0.174
glycan array binding signal (z-score) [9]: -0.218
glycan array binding signal (z-score) [10]: -0.23
glycan array binding signal (z-score) [11]: -0.242
glycan array binding signal (z-score) [12]: 0.107
glycan array binding signal (z-score) [13]: -0.205
glycan array binding signal (z-score) [14]: -0.234
glycan array binding signal (z-score) [15]: -0.196
glycan array binding signal (z-score) [16]: -0.338
glycan array binding signal (z-score) [17]: -0.231
glycan array binding signal (z-score) [18]: -0.314
glycan array binding signal (z-score) [19]: -0.228
glycan array binding signal (z-score) [20]: -0.226
glycan array binding signal (z-score) [21]: -0.196
glycan array binding signal (z-score) [22]: -0.294
glycan array binding signal (z-score) [23]: -0.295
glycan array binding signal (z-score) [24]: -0.293
glycan array binding signal (z-score) [25]: -0.247
glycan array binding signal (z-score) [26]: -0.227
glycan array binding signal (z-score) [27]: -0.232
glycan array binding signal (z-score) [28]: -0.231
glycan array binding signal (z-score) [29]: -0.309

From the supplement of paper PMC8728848
